From PubChem BioAssay
“And” between values parts separate entries of the source, which are not always exact repeats. Equal values may be shown once. The source made the active and inactive calls. Unless noted, no stated cut-off is given here; in the data, active means parasite load remaining mostly below about 12% (no sharp cut-off); inactive means mostly above about 10%. Square brackets hold non-standard residues; d marks the D form. Peptide text beside a SMILES is read from it. Orn = NCCC[CH](N)C(=O)O

Assays:
[1] = P. berghei load reduction in hepatocytes – cell-based, HepG2, luciferase luminescence, HepG2 viability, primary screen (AID 624349);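 further: 100% = mean of DMSO negative control wells on the same plate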; settings: P. berghei liver stage in HepG2, luciferase luminescence, concentration not given here; parasite load remaining: stronger effect = lower value; viability: measured here: HepG2 viability without parasites
[2] = EMT-state selective cytotoxicity in co-culture – imaging, PC-3E GFP, TEM4-18 mCherry, primary screen (AID 1345086;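 active means compounds killing one labelled cell type while sparing the other, by normalised counts and ratio limits, not self-fluorescent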;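 on all read-outs here: cells exposed to compound for 72 h before imaging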;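 on red/green cell ratio (normalised): normalised mesenchymal count divided by normalised epithelial count so high means epithelial killing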); settings: PC-3E GFP / TEM4-18 mCherry co-culture, imaging cell counts, at 1 µM; for red/green cell ratio (normalised): actives lie on both sides, counts scaled to control wells, 1 = unselective
[3] = viability loss with induced miR-34 in A549 – imaging, A549 dox-inducible miR-34, nuclei and caspase counts, primary screen (AID 1347080;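 active means compounds whose cell count with miR-34 switched on is under 0.7 times the count with it off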); settings: A549 miR-34 inducible, Hoechst nuclei count, 48 h
[4] = molecular target: NAD(+) hydrolase SARM1 (Homo sapiens) (UniProt Q6SZW1); test: blocking NAD cleavage by SARM1 SAM-TIR – cell lysate, NAD-Glo luminescence (AID 1508614;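 active means compound whose remaining NAD level is above about 45 nM, limit read from the data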); settings: SAM-TIR HEK293T lysate NADase, at 1 µM, stronger effect = higher value
Chain of NAD(+) hydrolase SARM1 (Homo sapiens) (Q6SZW1 whole entry, looked up): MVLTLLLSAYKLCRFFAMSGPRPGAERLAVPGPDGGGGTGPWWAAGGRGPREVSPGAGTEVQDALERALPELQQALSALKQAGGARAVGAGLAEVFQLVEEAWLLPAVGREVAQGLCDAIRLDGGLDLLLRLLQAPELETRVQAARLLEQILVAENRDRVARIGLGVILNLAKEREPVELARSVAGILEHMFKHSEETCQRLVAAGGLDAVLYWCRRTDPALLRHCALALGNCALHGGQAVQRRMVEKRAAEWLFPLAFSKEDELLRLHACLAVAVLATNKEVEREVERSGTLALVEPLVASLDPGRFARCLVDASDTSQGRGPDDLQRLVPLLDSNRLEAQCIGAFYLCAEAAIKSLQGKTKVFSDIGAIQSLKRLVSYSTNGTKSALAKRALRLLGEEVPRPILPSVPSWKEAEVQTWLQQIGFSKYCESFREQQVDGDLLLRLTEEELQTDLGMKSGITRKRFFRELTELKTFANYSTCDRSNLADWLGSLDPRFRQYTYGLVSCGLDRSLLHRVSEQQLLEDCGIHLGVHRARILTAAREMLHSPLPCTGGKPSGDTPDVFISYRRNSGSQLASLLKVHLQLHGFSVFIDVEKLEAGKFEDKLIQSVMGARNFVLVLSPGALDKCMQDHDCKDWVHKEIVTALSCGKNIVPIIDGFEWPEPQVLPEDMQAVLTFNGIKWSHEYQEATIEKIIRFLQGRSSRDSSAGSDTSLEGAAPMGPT

[5] = measured here: epithelial PC-3E GFP cell survival
[6] = measured here: mesenchymal TEM4-18 mCherry cell survival
[7] = stronger effect = lower value, cell number ratio, induced over uninduced
[8] = measured here: relative caspase fold change +Dox/-Dox
[9] = measured here: total cells with miR-34 induction, stronger effect = lower value
[10] = measured here: total cells without miR-34 induction

**Q.** With `CC1(C)O[C@@H]2CC3C4C[C@H](F)C5=CC(=O)C=C[C@]5(C)[C@@]4(F)[C@@H](O)C[C@]3(C)[C@]2(C(=O)CO)O1` (stereo partly specified) as the compound, how does the parasite load remaining [1] read?
**A.** 74.8% (inactive)

**Q.** What about the viability [1] of the same compound?
**A.** 92.9%

**Q.** And the red/green cell ratio (normalised) [2]?
**A.** 1.12 (inactive)

**Q.** What about the normalised cell number [2, 5] of the same compound?
**A.** 1.2

**Q.** What about the normalised cell number [2, 6] of the same compound?
**A.** 1.35

**Q.** And the fold change [3, 7]?
**A.** 0.898 (inactive)

**Q.** What about the fold change [3, 8] of the same compound?
**A.** 0.891

**Q.** And the cell count [3, 9]?
**A.** 7030

**Q.** And the cell count [3, 10]?
**A.** 7830

**Q.** What does the source list for `CC(C)(C)NC[C@H](O)COc1ccccc1C1CCCC1`?
**A.** red/green cell ratio (normalised) [2]: 1.04 (inactive); normalised cell number [2, 5]: 1.13; normalised cell number [2, 6]: 1.17; remaining NAD [4]: 10 nM (inactive)

**Q.** With `CCCCCCCCCCCCCCCC(=O)OC[C@H](NC(=O)C(Cl)Cl)[C@H](O)c1ccc([N+](=O)[O-])cc1` as the compound, how does the parasite load remaining [1] read?
**A.** 77.1% (inactive)

**Q.** What about the viability [1] of the same compound?
**A.** 134%

**Q.** What about the red/green cell ratio (normalised) [2] of the same compound?
**A.** 1.04 (inactive)

**Q.** What about the normalised cell number [2, 5] of the same compound?
**A.** 1.01

**Q.** What about the normalised cell number [2, 6] of the same compound?
**A.** 1.06

**Q.** What about the fold change [3, 7] of the same compound?
**A.** 0.906 (inactive)

**Q.** And the fold change [3, 8]?
**A.** 2.23

**Q.** What about the cell count [3, 9] of the same compound?
**A.** 10500

**Q.** What about the cell count [3, 10] of the same compound?
**A.** 11500

**Q.** For `CC(=O)OC1CCC2C3CCc4cc(O)ccc4C3CCC12C` (stereo unspecified), which parasite load remaining [1] is on record?
**A.** 37.6% (inactive) and 33.6% (inactive)

**Q.** What about the viability [1] of the same compound?
**A.** 66.8% and 98%

**Q.** And the red/green cell ratio (normalised) [2]?
**A.** 0.88 (inactive)

**Q.** And the normalised cell number [2, 5]?
**A.** 1.2

**Q.** What about the normalised cell number [2, 6] of the same compound?
**A.** 1.05

**Q.** What about the fold change [3, 7] of the same compound?
**A.** 0.907 (inactive)

**Q.** And the fold change [3, 8]?
**A.** 3.29

**Q.** What about the cell count [3, 9] of the same compound?
**A.** 8630

**Q.** And the cell count [3, 10]?
**A.** 9520

**Q.** For `COc1cc(NS(C)(=O)=O)ccc1Cc1c2ccccc2nc2ccccc12`, which parasite load remaining [1] is on record?
**A.** 41.6% (inactive)

**Q.** What about the viability [1] of the same compound?
**A.** 143%

**Q.** And the red/green cell ratio (normalised) [2]?
**A.** 0.96 (inactive)

**Q.** And the normalised cell number [2, 5]?
**A.** 0.32

**Q.** What about the normalised cell number [2, 6] of the same compound?
**A.** 0.31

**Q.** And the fold change [3, 7]?
**A.** 0.911 (inactive)

**Q.** And the fold change [3, 8]?
**A.** 3.12

**Q.** And the cell count [3, 9]?
**A.** 3640

**Q.** And the cell count [3, 10]?
**A.** 4000

**Q.** For `C[C@H]1CC2C([C@@H](O)C[C@@]3(C)C2CC[C@]3(O)C(=O)COC(=O)CCC(=O)O)[C@@]2(C)C=CC(=O)C=C12` (stereo partly specified), which parasite load remaining [1] is on record?
**A.** 83.5% (inactive)

**Q.** What about the viability [1] of the same compound?
**A.** 148%

**Q.** And the red/green cell ratio (normalised) [2]?
**A.** 0.8 (inactive)

**Q.** And the normalised cell number [2, 5]?
**A.** 1.3

**Q.** What about the normalised cell number [2, 6] of the same compound?
**A.** 1.04

**Q.** What about the fold change [3, 7] of the same compound?
**A.** 0.962 (inactive)

**Q.** What about the fold change [3, 8] of the same compound?
**A.** 2.48

**Q.** What about the cell count [3, 9] of the same compound?
**A.** 7610

**Q.** What about the cell count [3, 10] of the same compound?
**A.** 7910

**Q.** Which parasite load remaining [1] does the source give for `CC(=O)O[C@]1(C(C)=O)CCC2C3C=C(Cl)C4=CC(=O)CC[C@]4(C)C3CC[C@@]21C` (stereo partly specified) here?
**A.** 113% (inactive) and 26.4% (inactive)

**Q.** What about the viability [1] of the same compound?
**A.** 84% and 106%

**Q.** And the red/green cell ratio (normalised) [2]?
**A.** 1.17 (inactive)

**Q.** What about the normalised cell number [2, 5] of the same compound?
**A.** 1.04

**Q.** And the normalised cell number [2, 6]?
**A.** 1.21

**Q.** What about the fold change [3, 7] of the same compound?
**A.** 0.904 (inactive)

**Q.** And the fold change [3, 8]?
**A.** 1.11

**Q.** And the cell count [3, 9]?
**A.** 9770

**Q.** And the cell count [3, 10]?
**A.** 10800

**Q.** With `CNCC[C@@H](Oc1ccccc1)c1ccccc1` as the compound, how does the parasite load remaining [1] read?
**A.** 48% (inactive)

**Q.** What about the viability [1] of the same compound?
**A.** 116%

**Q.** What about the red/green cell ratio (normalised) [2] of the same compound?
**A.** 1.13 (inactive)

**Q.** What about the normalised cell number [2, 5] of the same compound?
**A.** 1.27

**Q.** And the normalised cell number [2, 6]?
**A.** 1.44

**Q.** What about the fold change [3, 7] of the same compound?
**A.** 0.971 (inactive)

**Q.** What about the fold change [3, 8] of the same compound?
**A.** 1.23

**Q.** What about the cell count [3, 9] of the same compound?
**A.** 10900

**Q.** And the cell count [3, 10]?
**A.** 11200

**Q.** Which parasite load remaining [1] does the source give for `CC(C)CC1NC(=O)C(CCCN)NC(=O)C(C(C)C)NC(=O)C(Cc2ccc(O)cc2)NC(=O)C(CCC(=O)O)NC(=O)C(CC(=O)O)NC(=O)C(Cc2ccccc2)NC(=O)C(Cc2ccccc2)NC(=O)C2CCCN2C(=O)C(Cc2ccccc2)NC1=O` (stereo unspecified) (cyclo(DEYV[Orn]LFPFF); configuration not given here) here?
**A.** 7.69% (inactive) and 0.08% (inactive)

**Q.** And the viability [1]?
**A.** 49.2% and 36.8%

**Q.** What about the red/green cell ratio (normalised) [2] of the same compound?
**A.** 0.75 (inactive)

**Q.** And the normalised cell number [2, 5]?
**A.** 0.47

**Q.** And the normalised cell number [2, 6]?
**A.** 0.35

**Q.** And the fold change [3, 7]?
**A.** 1.12 (inactive)

**Q.** What about the fold change [3, 8] of the same compound?
**A.** 0.824

**Q.** And the cell count [3, 9]?
**A.** 1510

**Q.** What about the cell count [3, 10] of the same compound?
**A.** 1350

**Q.** Which parasite load remaining [1] does the source give for `NCC1CCCCC1CC(=O)O` (stereo unspecified) here?
**A.** 148% (inactive) and 51.6% (inactive)

**Q.** And the viability [1]?
**A.** 89.1% and 119%

**Q.** And the red/green cell ratio (normalised) [2]?
**A.** 0.8 (inactive)

**Q.** And the normalised cell number [2, 5]?
**A.** 1.27

**Q.** What about the normalised cell number [2, 6] of the same compound?
**A.** 1.02

**Q.** And the fold change [3, 7]?
**A.** 0.945 (inactive)

**Q.** And the fold change [3, 8]?
**A.** 5.86

**Q.** And the cell count [3, 9]?
**A.** 12000

**Q.** What about the cell count [3, 10] of the same compound?
**A.** 12700

**Q.** For `CC(C)CC1NC(=O)C(CCCN)NC(=O)C(C(C)C)NC(=O)C2CCCN2C(=O)C(Cc2ccccc2)NC(=O)C(CC(C)C)NC(=O)C(CCCN)NC(=O)C(C(C)C)NC(=O)C2CCCN2C(=O)C(Cc2ccccc2)NC1=O` (stereo unspecified) (cyclo(FPV[Orn]LFPV[Orn]L); configuration not given here), which parasite load remaining [1] is on record?
**A.** -0.175% (inactive)

**Q.** What about the viability [1] of the same compound?
**A.** 12.4%

**Q.** What about the red/green cell ratio (normalised) [2] of the same compound?
**A.** 0.94 (inactive)

**Q.** And the normalised cell number [2, 5]?
**A.** 0.39

**Q.** And the normalised cell number [2, 6]?
**A.** 0.37

**Q.** What about the fold change [3, 7] of the same compound?
**A.** 0.889 (inactive)

**Q.** What about the fold change [3, 8] of the same compound?
**A.** 1.03

**Q.** And the cell count [3, 9]?
**A.** 2080

**Q.** What about the cell count [3, 10] of the same compound?
**A.** 2340

**Q.** Which parasite load remaining [1] does the source give for `NC[C@H]1O[C@H](OC2[C@@H](N)C[C@@H](N)[C@H](O[C@H]3O[C@H](CO)[C@@H](O)[C@H](N)[C@H]3O)[C@H]2O)[C@H](O)[C@@H](O)[C@@H]1O` (stereo partly specified) here?
**A.** 92.2% (inactive) and 70.3% (inactive)

**Q.** What about the viability [1] of the same compound?
**A.** 72.7% and 101%

**Q.** And the red/green cell ratio (normalised) [2]?
**A.** 1.25 (inactive)

**Q.** And the normalised cell number [2, 5]?
**A.** 0.64

**Q.** What about the normalised cell number [2, 6] of the same compound?
**A.** 0.8

**Q.** What about the fold change [3, 7] of the same compound?
**A.** 0.877 (inactive)

**Q.** What about the fold change [3, 8] of the same compound?
**A.** 2

**Q.** What about the cell count [3, 9] of the same compound?
**A.** 11500

**Q.** And the cell count [3, 10]?
**A.** 13200

**Q.** With `CS(=O)(=O)c1ccc(C(O)[C@H](CF)NC(=O)C(Cl)Cl)cc1` (stereo partly specified) as the compound, how does the parasite load remaining [1] read?
**A.** 50.1% (inactive)

**Q.** And the viability [1]?
**A.** 102%

**Q.** And the red/green cell ratio (normalised) [2]?
**A.** 0.78 (inactive)

**Q.** And the normalised cell number [2, 5]?
**A.** 0.91

**Q.** What about the normalised cell number [2, 6] of the same compound?
**A.** 0.71

**Q.** What about the fold change [3, 7] of the same compound?
**A.** 0.945 (inactive)

**Q.** What about the fold change [3, 8] of the same compound?
**A.** 2.12

**Q.** What about the cell count [3, 9] of the same compound?
**A.** 10700

**Q.** And the cell count [3, 10]?
**A.** 11400

**Q.** Which results are given for `CC(C)(C)NC(=O)[C@H]1CCC2C3CCC4NC(=O)C=C[C@]4(C)C3CC[C@@]21C` (stereo partly specified)?
**A.** parasite load remaining [1]: 30.5% (inactive); viability [1]: 97.9%; red/green cell ratio (normalised) [2]: 1.12 (inactive); normalised cell number [2, 5]: 0.62; normalised cell number [2, 6]: 0.69; fold change [3, 7]: 0.895 (inactive); fold change [3, 8]: 2.7; cell count [3, 9]: 11000; cell count [3, 10]: 12300
